# Assay results taken from the supplement of paper PMC6089552.
# Out of some 3,200 compounds screened, about 300 (9.4%) showed activity. Only a selection was taken, and actives are over-represented in it overall.
# System: A673/TR/shEF
# Experiment: cell viability (LOESS-normalised, relative to median of negative controls) (log2 ratio); higher = more viable cells (less compound effect), active = hit call of the paper (over 3 MAD below the median)
# Conditions: treatment time: 72 h
# Outline: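 Viability of A673/TR/shEF Ewing sarcoma cells was determined by CellTiter-Glo luminescence. The cells, at 1,500 per well in 384-well plates, were grown with or without doxycycline from 24 h before compound addition to switch on EWS-FLI1 shRNA knockdown, then exposed for three days to library compounds at two or more concentrations or to DMSO controls. Signals were LOESS-corrected plate by plate, normalised to the negative-control median and log2-transformed.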
# [1] = 0.25 µM, library screen: screen2, EWS-FLI1 expression: high (no doxycycline)
# [2] = 0.25 µM, library screen: screen2, EWS-FLI1 expression: low (doxycycline-induced shRNA knockdown)
# [3] = 2.5 µM, library screen: screen2, EWS-FLI1 expression: high (no doxycycline)
# [4] = 2.5 µM, library screen: screen2, EWS-FLI1 expression: low (doxycycline-induced shRNA knockdown)
# [5] = 0.25 µM, library screen: screen1, EWS-FLI1 expression: high (no doxycycline)
# [6] = 0.25 µM, library screen: screen1, EWS-FLI1 expression: low (doxycycline-induced shRNA knockdown)
# [7] = 2.5 µM, library screen: screen1, EWS-FLI1 expression: high (no doxycycline)
# [8] = 2.5 µM, library screen: screen1, EWS-FLI1 expression: low (doxycycline-induced shRNA knockdown)
# [9] = 0.103 µM, library screen: screen3, EWS-FLI1 expression: high (no doxycycline)
# [10] = 0.103 µM, library screen: screen3, EWS-FLI1 expression: low (doxycycline-induced shRNA knockdown)
# [11] = 0.308 µM, library screen: screen3, EWS-FLI1 expression: high (no doxycycline)
# [12] = 0.308 µM, library screen: screen3, EWS-FLI1 expression: low (doxycycline-induced shRNA knockdown)
# [13] = 0.926 µM, library screen: screen3, EWS-FLI1 expression: high (no doxycycline)
# [14] = 0.926 µM, library screen: screen3, EWS-FLI1 expression: low (doxycycline-induced shRNA knockdown)
# [15] = 2.8 µM, library screen: screen3, EWS-FLI1 expression: high (no doxycycline)
# [16] = 2.8 µM, library screen: screen3, EWS-FLI1 expression: low (doxycycline-induced shRNA knockdown)
# [17] = 8.3 µM, library screen: screen3, EWS-FLI1 expression: high (no doxycycline)
# [18] = 8.3 µM, library screen: screen3, EWS-FLI1 expression: low (doxycycline-induced shRNA knockdown)
# [19] = 25 µM, library screen: screen3, EWS-FLI1 expression: high (no doxycycline)
# [20] = 25 µM, library screen: screen3, EWS-FLI1 expression: low (doxycycline-induced shRNA knockdown)
# [21] = 0.025 µM, library screen: screen1, EWS-FLI1 expression: high (no doxycycline)
# [22] = 0.025 µM, library screen: screen1, EWS-FLI1 expression: low (doxycycline-induced shRNA knockdown)
# [23] = 25 µM, library screen: screen1, EWS-FLI1 expression: high (no doxycycline)
# [24] = 25 µM, library screen: screen1, EWS-FLI1 expression: low (doxycycline-induced shRNA knockdown)
smiles,measurement,setting,value
CO[C@H]1C=CC2CCN3CCC4=C(CC(=O)OC4)[C@]23C1 (some centres undefined),cell viability (log2),[1],0.124 (inactive)
same,cell viability (log2),[2],0.124 (inactive)
same,cell viability (log2),[3],0.0895 (inactive)
same,cell viability (log2),[4],0.152 (inactive)
CC1(C)OC(=O)C=C[C@@]2(C)C1C[C@@H](O)[C@]1(C)C2CC[C@@]2(C)[C@H](c3ccoc3)OC(=O)C3OC321 (some centres undefined),cell viability (log2),[5],0.0796 (inactive)
same,cell viability (log2),[6],0.0686 (inactive)
same,cell viability (log2),[7],0.159 (inactive)
same,cell viability (log2),[8],0.0743 (inactive)
Cc1nc2ccc(NC(=S)N3CCCC3)cc2nc1C,cell viability (log2),[5],-0.0193 (inactive)
same,cell viability (log2),[6],0.0405 (inactive)
same,cell viability (log2),[7],0.0212 (inactive)
same,cell viability (log2),[8],0.0752 (inactive)
CC1=C(C(=O)Nc2cccc(Cl)c2)C(c2cccs2)NC(=S)N1 (centres undefined),cell viability (log2),[5],0.0938 (inactive)
same,cell viability (log2),[6],0.0927 (inactive)
same,cell viability (log2),[7],0.145 (inactive)
same,cell viability (log2),[8],0.108 (inactive)
O=C(Nc1cccc(Cl)c1)/C(=C\c1ccco1)NC(=O)c1cccs1,cell viability (log2),[5],-0.0172 (inactive)
same,cell viability (log2),[6],0.0581 (inactive)
same,cell viability (log2),[7],0.0419 (inactive)
same,cell viability (log2),[8],0.0226 (inactive)
Cc1cn2c(=O)c3ccccc3nc2nc1Nc1ccccc1C(=O)O,cell viability (log2),[5],0.138 (inactive)
same,cell viability (log2),[6],0.0987 (inactive)
same,cell viability (log2),[7],0.0749 (inactive)
same,cell viability (log2),[8],0.0532 (inactive)
O=C1C=CC2=C3c4cc(O)c(O)cc4CC3(O)COC2=C1 (centres undefined),cell viability (log2),[5],0.163 (inactive)
same,cell viability (log2),[6],0.195 (inactive)
same,cell viability (log2),[7],0.225 (inactive)
same,cell viability (log2),[8],0.28 (inactive)
COc1ccc(C2COc3c(ccc(O)c3OC)C2)c(OC)c1O (centres undefined),cell viability (log2),[5],0.108 (inactive)
same,cell viability (log2),[6],0.0205 (inactive)
same,cell viability (log2),[7],0.0667 (inactive)
same,cell viability (log2),[8],-0.00772 (inactive)
COc1cc(OC)c2c(=O)c(-c3ccccc3)coc2c1,cell viability (log2),[5],0.0176 (inactive)
same,cell viability (log2),[6],0.0621 (inactive)
same,cell viability (log2),[7],0.0815 (inactive)
same,cell viability (log2),[8],0.1 (inactive)
COc1cc2c(N3CCN(C(=O)Nc4ccc(OC(C)C)cc4)CC3)ncnc2cc1OCCCN1CCCCC1,cell viability (log2),[9],-0.0129 (inactive)
same,cell viability (log2),[10],-0.0538 (inactive)
same,cell viability (log2),[11],-0.0428 (inactive)
same,cell viability (log2),[12],-0.0392 (inactive)
same,cell viability (log2),[13],-0.0343 (inactive)
same,cell viability (log2),[14],-0.0604 (inactive)
same,cell viability (log2),[15],0.0597 (inactive)
same,cell viability (log2),[16],0.0175 (inactive)
same,cell viability (log2),[17],0.0441 (inactive)
same,cell viability (log2),[18],0.0441 (inactive)
same,cell viability (log2),[19],-0.0915 (inactive)
same,cell viability (log2),[20],0.0601 (inactive)
COc1cc2c(Nc3ccc(Br)cc3F)ncnc2cc1OCC1CCN(C)CC1,cell viability (log2),[9],-0.0043 (inactive)
same,cell viability (log2),[10],0.0398 (inactive)
same,cell viability (log2),[11],-0.0447 (inactive)
same,cell viability (log2),[12],0.068 (inactive)
same,cell viability (log2),[13],0.0443 (inactive)
same,cell viability (log2),[14],0.0503 (inactive)
same,cell viability (log2),[15],-0.0379 (inactive)
same,cell viability (log2),[16],0.00456 (inactive)
same,cell viability (log2),[17],-0.00527 (inactive)
same,cell viability (log2),[18],-0.0123 (inactive)
same,cell viability (log2),[19],-0.0986 (inactive)
same,cell viability (log2),[20],-0.0825 (inactive)
C=CC(=O)Nc1cc2c(Nc3ccc(F)c(Cl)c3)ncnc2cc1OCCCN1CCOCC1,cell viability (log2),[9],0.0394 (inactive)
same,cell viability (log2),[10],0.0254 (inactive)
same,cell viability (log2),[11],-0.016 (inactive)
same,cell viability (log2),[12],0.0224 (inactive)
same,cell viability (log2),[13],-0.0215 (inactive)
same,cell viability (log2),[14],-0.0107 (inactive)
same,cell viability (log2),[15],-0.0981 (inactive)
same,cell viability (log2),[16],-0.0776 (inactive)
same,cell viability (log2),[17],-0.188 (active)
same,cell viability (log2),[18],-0.0307 (inactive)
same,cell viability (log2),[19],-0.199 (active)
same,cell viability (log2),[20],-0.281 (active)
COc1cc2ncnc(Nc3ccc(F)c(Cl)c3)c2cc1OCCCN1CCOCC1,cell viability (log2),[9],0.066 (inactive)
same,cell viability (log2),[10],0.0855 (inactive)
same,cell viability (log2),[11],0.103 (inactive)
same,cell viability (log2),[12],0.0493 (inactive)
same,cell viability (log2),[13],0.114 (inactive)
same,cell viability (log2),[14],0.0535 (inactive)
same,cell viability (log2),[15],0.136 (inactive)
same,cell viability (log2),[16],0.0991 (inactive)
same,cell viability (log2),[17],0.00987 (inactive)
same,cell viability (log2),[18],0.0751 (inactive)
same,cell viability (log2),[19],-0.0152 (inactive)
same,cell viability (log2),[20],0.0721 (inactive)
CS(=O)(=O)CCNCc1ccc(-c2ccc3ncnc(Nc4ccc(OCc5cccc(F)c5)c(Cl)c4)c3c2)o1,cell viability (log2),[9],0.145 (inactive)
same,cell viability (log2),[10],0.0528 (inactive)
same,cell viability (log2),[11],0.146 (inactive)
same,cell viability (log2),[12],0.112 (inactive)
same,cell viability (log2),[13],0.139 (inactive)
same,cell viability (log2),[14],0.114 (inactive)
same,cell viability (log2),[15],0.0651 (inactive)
same,cell viability (log2),[16],0.113 (inactive)
same,cell viability (log2),[17],0.0899 (inactive)
same,cell viability (log2),[18],0.0389 (inactive)
same,cell viability (log2),[19],0.0387 (inactive)
same,cell viability (log2),[20],0.0962 (inactive)
CN(C)C/C=C/C(=O)Nc1cc2c(Nc3ccc(F)c(Cl)c3)ncnc2cc1O[C@H]1CCOC1,cell viability (log2),[9],-0.033 (inactive)
same,cell viability (log2),[10],0.00738 (inactive)
same,cell viability (log2),[11],-0.0507 (inactive)
same,cell viability (log2),[12],-0.00854 (inactive)
same,cell viability (log2),[13],0.0161 (inactive)
same,cell viability (log2),[14],-0.000186 (inactive)
same,cell viability (log2),[15],0.00307 (inactive)
same,cell viability (log2),[16],-0.0241 (inactive)
same,cell viability (log2),[17],-0.0486 (inactive)
same,cell viability (log2),[18],-0.0662 (inactive)
same,cell viability (log2),[19],-1.35 (active)
same,cell viability (log2),[20],-1 (active)
CCCCCCCCCCCCCCCC(=O)NCC(COP(=O)([O-])OCC[N+](C)(C)C)OCC (centres undefined),cell viability (log2),[1],0.198 (inactive)
same,cell viability (log2),[2],0.0364 (inactive)
same,cell viability (log2),[3],0.0761 (inactive)
same,cell viability (log2),[4],-0.0192 (inactive)
COc1ccc(C(=O)c2ccccc2)c(O)c1O,cell viability (log2),[5],0.123 (inactive)
same,cell viability (log2),[6],0.143 (inactive)
same,cell viability (log2),[7],0.244 (inactive)
same,cell viability (log2),[8],0.216 (inactive)
COc1ccc2c(c1)c(CC(=O)Nc1ccc(NC(C)=O)cc1)c(C)n2C(=O)c1ccc(Cl)cc1,cell viability (log2),[1],-0.0274 (inactive)
same,cell viability (log2),[2],0.0874 (inactive)
same,cell viability (log2),[3],0.0757 (inactive)
same,cell viability (log2),[4],0.214 (inactive)
CCCN(CCC)CCc1cccc2c1CC(=O)N2,cell viability (log2),[1],-0.0806 (active)
same,cell viability (log2),[2],-0.203 (active)
same,cell viability (log2),[3],-3.18 (active)
same,cell viability (log2),[4],-2.79 (active)
CCN1C(=O)/C(=C/c2c(N3CCN(C)CC3)nc3ccccn3c2=O)SC1=S,cell viability (log2),[5],0.0782 (inactive)
same,cell viability (log2),[6],0.0798 (inactive)
same,cell viability (log2),[7],0.126 (inactive)
same,cell viability (log2),[8],0.0777 (inactive)
COc1ccc(-c2nn(-c3ccccc3)cc2C=O)cc1[N+](=O)[O-],cell viability (log2),[5],0.000395 (inactive)
same,cell viability (log2),[6],0.0393 (inactive)
same,cell viability (log2),[7],0.0878 (inactive)
same,cell viability (log2),[8],0.0816 (inactive)
COc1cc2ncc(-c3ccccc3)nc2cc1OC,cell viability (log2),[21],0.165 (inactive)
same,cell viability (log2),[22],-0.00441 (inactive)
same,cell viability (log2),[5],0.202 (inactive)
same,cell viability (log2),[6],0.0199 (inactive)
same,cell viability (log2),[1],0.139 (inactive)
same,cell viability (log2),[2],0.0671 (inactive)
same,cell viability (log2),[7],-0.0715 (inactive)
same,cell viability (log2),[8],0.188 (inactive)
same,cell viability (log2),[3],0.212 (inactive)
same,cell viability (log2),[4],0.201 (inactive)
same,cell viability (log2),[23],-0.157 (active)
same,cell viability (log2),[24],0.175 (inactive)
COc1ccccc1N(C(N)=O)c1nc(-c2cccnc2)nc2ccccc12,cell viability (log2),[1],0.155 (inactive)
same,cell viability (log2),[2],0.0439 (inactive)
same,cell viability (log2),[3],0.275 (inactive)
same,cell viability (log2),[4],0.0633 (inactive)
Cc1cc2ncc(-c3ccccc3)nc2cc1C,cell viability (log2),[21],0.21 (inactive)
same,cell viability (log2),[22],0.0761 (inactive)
same,cell viability (log2),[5],0.265 (inactive)
same,cell viability (log2),[6],0.0996 (inactive)
same,cell viability (log2),[7],-0.0894 (active)
same,cell viability (log2),[8],0.141 (inactive)
same,cell viability (log2),[23],-0.147 (active)
same,cell viability (log2),[24],0.0902 (inactive)
O=C(Nc1ccccn1)c1cc(-c2ccccc2)nc2ccccc12,cell viability (log2),[5],0.083 (inactive)
same,cell viability (log2),[6],-0.00975 (inactive)
same,cell viability (log2),[7],0.0888 (inactive)
same,cell viability (log2),[8],-0.0311 (inactive)
C=C(c1ccccc1)c1cc(O)c(OC)cc1O,cell viability (log2),[5],-0.0139 (inactive)
same,cell viability (log2),[6],-0.00424 (inactive)
same,cell viability (log2),[7],0.0356 (inactive)
same,cell viability (log2),[8],0.0603 (inactive)
